Hit rate of the full screen: of about 400,000 compounds, about 13,000 (3.2%) were called active. Another 18% or so got no clear call; they are omitted. This is one part of a sample in which actives are shown more often than they occur. Calls follow the shape of the dose curve; as a rule, active = well fitted cell-killing curve with a large enough effect; inconclusive = small, poorly fitted or top-dose-only effect, or effect the other way; inactive = flat fitted curve, though single readings scatter.
assay: qHTS assay for MDR1-selective chemotherapeutics: Primary screen using the drug-selected MDR subline cells KB-V1; settings: KB-V1 MDR cells viability, CellTiter-Glo, 72 h; series mostly up to 46.1 µM; activity change, negative = cytotoxicity: at the top concentration; also: nearly all actives have a fitted effect of over 60% in size
Excerpt: A prime difficulty in effectively treating cancer is the development of cellular resistance to multiple structurally unrelated anticancer drugs, a phenomenon known as multidrug resistance (MDR). […] Numerous strategies to overcome P-gp-mediated MDR have been explored, including the design of drugs that evade recognition and efflux, and development of inhibitors to block efflux and restore drug accumulation. […] An alternative approach is to exploit resistance by identifying drugs that target MDR cells over the non-resistant parental cells from which they were selected. […] The development of MDR1-selective agents represents a new strategy for resolving multidrug resistance, as it remains a long-standing clinical challenge for cancer chemotherapy.
Our goal is to identify compounds that selectively kill P-gp-expressing MDR cells. We will identify MDR1-selective compounds by comparing toxicity of compounds in the screening library against parental, drug-naive (KB-3-1) adenocarcinoma cells as well as their drug-selected MDR sub-line (KB-V1). The differential toxicity of compounds against these two cell lines will be used to identify MDR1-selective compounds, whose cytotoxicity is potentiated, rather than diminished, by P-gp expression. This assay will be utilized to conduct a quantitative high-throughput screen (qHTS) in collaboration with the NIH Chemical Genomics Center to identify selective agents, and probe hits arising from the screen will be validated using secondary assays and characterized through a well-established follow-up research program. This screen was run against the entire NCGC library collection of about 400,000 compounds.
NIH Molecular Libraries Probe Production Network [MLPCN]
NIH Chemical Genomics Center [NCGC]
PI: Michael Gottesman, National Cancer Institute, NIH
Briefly, 5 microL of media containing either KB-V1 cells (columns 1-2, 4-48) are dispensed into Greiner white, treated solid-bottom 1536-well assay plates (media-only control is added to column 3). Compounds are then transferred via Kalypsys pin tool equipped with 1536-pin array (10 nL slotted pins, V&P Scientific, San Diego, CA). Following addition of compound, the plates are incubated at 37 degrees C for 72 hours. CellTiter-Glo (2.5 µL/well) is then added, and the plates are read in a ViewLux reader (Perkin-Elmer, clear luminescence filter, 1 second exposure, 1x binning) following a 10 minute incubation. All cells are dispensed in DMEM phenol-red free media containing 10% FBS.
Library plates were screened starting from the lowest and proceeding to the highest concentration. Vehicle-only plates, with DMSO being pin-transferred to columns 5-48, will be inserted uniformly at the beginning and the end of each library in order to monitor and record any shifts in the background, which can be affected by reagent dispensers or loss in enzyme activity over time. Screening data will be corrected, normalized, and concentration-effect relationships will be derived by using publicly-available NCGC, NCATS curve fitting algorithms (http://ncgc.nih.gov/pub/openhts).
% is scaled to controls: 0 for no effect and ±100 for the full control effect; potency is read from the fitted curve at half-maximal effect.

Compound | activity change, negative = cytotoxicity | Potency
Cn1c(=O)[nH]c(=O)c2c1nc(Br)n2CCCCSc1nc2ccccc2o1 | -10.4% (inactive) | 
CSCCC(NC(=O)c1ccccc1)C(=O)N1CCN(Cc2ccc(Cl)cc2)CC1 (stereo not drawn) |  | 18.4 µM (active)
COc1ccc(N2C(=O)C(CC(=O)Nc3ccc(F)cc3)N(CCc3cccs3)C2=O)cc1 (stereo not drawn) |  | 18.4 µM (active)
COc1ccc(C(=NN)c2ccc(OC)cc2)cc1 | 7.65% (inactive) | 
CC1(C(=O)Nc2ccccc2Br)CCN1C(=O)CC1CC1 (stereo not drawn) | 4.78% (inactive) | 
Cc1ccc(CN(C)C[C@@H]2OCc3cnnn3CCCC(=O)N([C@@H](C)CO)C[C@H]2C)cc1 | 16.2% (inactive) | 
O=C(NCCc1ccccc1)C1CCN(S(=O)(=O)c2ccc(Br)s2)CC1 |  | 2.06 µM (active)
CCC(C(=O)NC(C)(C)C)n1c(-c2ccccc2)nc2ccccc21 (stereo not drawn) | -16.9% (inactive) | 
COc1ccc(CCNC(=O)c2cc(-c3ccc4c(c3)OCO4)on2)cc1OC | -20.7% (inactive) | 
CN(C)C(CNC(=O)c1cc2ccccc2o1)c1ccccc1 (stereo not drawn) |  | 16.4 µM (active)
Oc1ccc(Br)cc1C1C=C(c2ccc3c(c2)OCO3)NC(c2ccc(Cl)cc2)N1 (stereo not drawn) | 11.4% (inactive) | 
O=C(NCc1ccccc1)C1CNCC(C(=O)NCc2ccccc2)C1 (stereo not drawn) | 19.2% (inactive) | 
CC(CNC(=O)c1nnc(Cc2cccc(F)c2)o1)c1ccccc1 (stereo not drawn) | 0% (inactive) | 
O=C(NN1C(=O)C2C(C1=O)C1C=CC2C12CC2)c1ccccc1Cl (stereo not drawn) | 13.1% (inactive) | 
CC1(C)OC(=O)C2=C(C[C@@H](C3CC3)O[C@H]2CCc2cccc(Cl)c2)O1 | -17% (inactive) | 
C[C@@H]1CCCCO[C@H](CN(C)Cc2ccccc2)[C@@H](C)CN([C@H](C)CO)C(=O)c2cc(NS(=O)(=O)c3ccc(Cl)cc3)ccc2O1 | -12.7% (inactive) | 
CC(C)c1cc(C(=O)N/N=C/C(Br)=C/c2ccccc2)n[nH]1 | -26.2% (inactive) | 
N#CCSc1nc2c(c(=O)n1Cc1ccccc1)C1(CCCC1)Cc1ccccc1-2 | -15.3% (inactive) | 
CN(C)CCCN(C(=O)c1ccc(S(=O)(=O)N2CCCCCC2)cc1)c1nc2cc3c(cc2s1)OCCO3 | -18.9% (inactive) | 
COc1ccc(C2c3c(oc4ccccc4c3=O)C(=O)N2Cc2ccc3c(c2)OCO3)cc1 (stereo not drawn) | 12.9% (inactive) | 
COc1ccc(C(=O)OCC(=O)c2ccc(C)c(S(=O)(=O)N3CCOCC3)c2)cc1OC | -25.9% (inactive) | 
COc1ccc(NC(=O)c2cc(=O)[nH]c3ccccc23)cc1S(=O)(=O)N1CCOCC1 | 10.6% (inactive) | 
Cc1ccc(NC(=O)Cn2cnc3nc4c(cc3c2=O)CCCC4)cc1Cl | -1.83% (inactive) | 
Cc1ccc(S(=O)(=O)N2CCCCC2)cc1NC(=O)CCNC(=O)c1ccccc1Cl | -2.44% (inactive) | 

Compound | activity change, negative = cytotoxicity | Potency
COc1ccc(-c2cc3nc(NCCOc4ccccc4)ccn3n2)cc1 | -1.29% (inactive) | 
O=C(OCC(=O)N1CCCCCC1)c1ccc(Br)c(S(=O)(=O)N2CCOCC2)c1 | -25% (inactive) | 
Cc1cc(NC(=O)CSc2nnnn2-c2ccc(F)cc2)no1 | 16.9% (inactive) | 
C[C@H]1CN([C@@H](C)CO)C(=O)CCCn2nncc2CO[C@@H]1CN(C)Cc1ccc(Oc2ccccc2)cc1 | 0% (inactive) | 
CC(C)(C)c1ccc(C(=O)NCCn2c(N)c(C#N)c3nc4ccccc4nc32)cc1 | -6.17% (inactive) | 
O=C1NC[C@H](CCCCN2C[C@H](Cc3ccc(O)cc3)N(CCc3ccccc3)C(=O)C2=O)N(CCc2ccccc2)C1=O | 1.54% (inactive) | 
Cc1[nH]c2ccccc2c1C(=O)C(=O)NCc1nnnn1-c1cccc(F)c1 | 12.9% (inactive) | 
c1ccc2c(c1)nnn2-c1ccncc1 | 0.884% (inactive) | 
CC(=O)c1c(N2CCN(c3ccc(F)cc3)CC2)nc(=S)n(-c2ccccc2)c1C | -5.35% (inactive) | 
COCCCNC(NC(=O)c1ccc(C)cc1)C(Cl)(Cl)Cl (stereo not drawn) |  | 20.6 µM (active)
COc1ccc(NC(C(=O)Nc2cccc(C(C)=O)c2)c2ccccc2)cc1 (stereo not drawn) |  | 4.61 µM (active)
Cc1ccc(C(O)c2ncc(-c3ccccc3F)[nH]2)cc1F (stereo not drawn) | 3.69% (inactive) | 
Cn1cccc1Cc1nnc(SCC(=O)NCCc2ccccc2)n1-c1ccc(F)cc1 | -0.962% (inactive) | 
CC(=O)Nc1ccc(NC(=O)[C@@H](NC(=O)c2cccc(C)c2)C(C)C)cc1 | -7.26% (inactive) | 
COc1ccc(C)cc1NC(=O)COCc1cc(-c2cccs2)on1 | -7.37% (inactive) | 
Cc1cccc(NC(=O)c2ccc(OCC(=O)NCc3ccccc3)cc2)c1C |  | 14.6 µM (active)
COc1ccc(OC)c(NC(=O)C2(C)CCN2C(=O)Cc2ccccc2)c1 (stereo not drawn) | 2.49% (inactive) | 
CCc1nnc(NC(=O)CSc2nnc(Cc3ccccc3)n2-c2ccc(OC)cc2)s1 | 10.7% (inactive) | 
Clc1ccc(-c2cccc3nccn23)cc1 | -9.65% (inactive) | 
N#Cc1ccc(OC2=NS(=O)(=O)c3ccccc32)cc1 | -10.2% (inactive) | 
CN(C(=O)Cn1nnc(-c2ccc(F)cc2)n1)C1CCS(=O)(=O)C1 (stereo not drawn) | 12.2% (inactive) | 
COc1cccc(CNC(=O)CCC2CCCN(C(=O)c3cc(C)[nH]n3)C2)c1 (stereo not drawn) | 0% (inactive) | 
CCOC(=O)C1(S(=O)(=O)c2ccccc2)CCN(Cc2ccccc2)CC1 |  | 16.4 µM (active)
CCN(CC)C(=O)CSc1nc2ccccc2o1 | 6.7% (inactive) | 
